Measured values published in PubChem BioAssay AID1159580 (chemical genetic matrix, 2015).
“And” between values parts separate entries of the source, which are not always exact repeats. Equal entries are not always repeated. In all, about 5,500 compounds went through this assay and about 2,000 (36%) were called active. Another 18% or so got no clear call; they are omitted. Rule as the data show it: active = normalized growth mostly below about 0.91 (no sharp cut-off); inconclusive = no clear call, values can overlap the other calls; inactive = mostly above about 0.92. The list shows a part of the results.

Test: chemical genetic growth profiling, strain panel (AID 1159580);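 also: tested at 20 µM; growth read once vehicle control cultures reached saturation at 30 °C; 1 = growth at the plate median or of vehicle wells; lower values mean less growth of the strain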
Settings: S. cerevisiae deletion strains, growth OD

Measured: normalized growth

COC(=O)[C@H]1[C@H]2C[C@H]3c4[nH]c5cc(OC)ccc5c4CCN3C[C@H]2C[C@@H](OC(=O)c2cc(OC)c(OC)c(OC)c2)[C@@H]1OC
inactive: locus YAL021C, strain ccr4, active compounds read low 0.989 | locus YAL026C, strain drs2, active compounds read low 1.02 | locus YAL030W, strain snc1, active compounds read low 1.01 | locus YBL061C, strain skt5, active compounds read low 1.02 | locus YBR009C, strain hhf1, active compounds read low 0.996 | locus YBR021W, strain FUR4, active compounds read low 0.998 | locus YBR023C, strain chs3, active compounds read low 1.01 | locus YBR171W, strain sec66, active compounds read low 1.02 | locus YBR229C, strain ROT2, active compounds read low 1 | locus YBR231C, strain swc5, active compounds read low 1.01 | locus YBR279W, strain paf1, active compounds read low 1.01 | locus YCL011C, strain gbp2, active compounds read low 1.01 | locus YCL016C, strain dcc1, active compounds read low 1.01 | locus YCL029C, strain bik1, active compounds read low 0.971 | locus YCL061C, strain MRC1, active compounds read low 1.01 | locus YCL069W, strain vba3, active compounds read low 1.01 | locus YCR088W, strain abp1, active compounds read low 1.01 | locus YDL005C, strain med2, active compounds read low 1.01 | locus YDL035C, strain GPR1, active compounds read low 1.05 | locus YDL040C, strain nat1, active compounds read low 1.01 | locus YDL074C, strain BRE1, active compounds read low 0.976 | locus YDL101C, strain DUN1, active compounds read low 0.986 | locus YDL185W, strain tfp1, active compounds read low 0.966 | locus YDL192W, strain arf1, active compounds read low 1.02 | locus YDR001C, strain nth1, active compounds read low 1.01 | locus YDR069C, strain doa4, active compounds read low 1 | locus YDR101C, strain arx1, active compounds read low 0.977 | locus YDR137W, strain rgp1, active compounds read low 1.03 | locus YDR159W, strain sac3, active compounds read low 1.02 | locus YDR162C, strain NBP2, active compounds read low 1.02 | locus YDR195W, strain ref2 1 | locus YDR297W, strain sur2, active compounds read low 1.01 | locus YDR318W, strain mcm21, active compounds read low 0.992 | locus YDR334W, strain swr1, active compounds read low 1.02 | locus YDR335W, strain msn5, active compounds read low 1.02 | locus YDR388W, active compounds read low 0.983 | locus YDR392W, strain spt3, active compounds read low 0.925 | locus YDR502C, strain sam2, active compounds read low 0.929 | locus YEL003W, strain gim4, active compounds read low 1.02 | locus YEL037C, strain rad23, active compounds read low 1.02 | locus YEL061C, strain CIN8 (second series), active compounds read low 1.01 | locus YEL061C, strain CIN8, active compounds read low 1 | locus YER015W, strain faa2, active compounds read low 1 | locus YER016W, strain bim1, active compounds read low 1.01 | locus YER110C, active compounds read low 0.975 | locus YER111C, strain swi4, active compounds read low 1.01 | locus YER155C, strain BEM2 (second series), active compounds read low 0.975 | locus YER155C, strain BEM2, active compounds read low 1 | locus YER167W, strain BCK2, active compounds read low 1.01 | locus YFR010W, strain ubp6, active compounds read low 1.01 | locus YGL078C, strain dbp3, active compounds read low 1.02 | locus YGL086W, strain mad1, active compounds read low 0.999 | locus YGL167C, strain pmr1, active compounds read low 1.02 | locus YGL173C, strain kem1, active compounds read low 1.02 | locus YGL227W, strain vid30, active compounds read low 1.01 | locus YGL240W, strain doc1, active compounds read low 0.997 | locus YGL248W, strain PDE1, active compounds read low 0.987 | locus YGL253W, strain hxk2, active compounds read low 1.02 | locus YGR135W, strain pre9, active compounds read low 1 | locus YGR252W, strain gcn5, active compounds read low 1.06 | locus YHR013C, strain ard1, active compounds read low 0.995 | locus YHR027C, strain rpn1, active compounds read low 1.02 | locus YHR030C, strain SLT2, active compounds read low 1.01 and 0.978 | locus YHR079C, strain IRE1 (second series), active compounds read low 0.982 | locus YHR079C, strain IRE1, active compounds read low 0.968 | locus YHR094C, strain hxt1, active compounds read low 0.993 | locus YHR129C, strain ARP1, active compounds read low 1 | locus YHR142W, strain chs7, active compounds read low 1.01 | locus YHR200W, strain rpn10, active compounds read low 0.992 | locus YIL066C, strain RNR3, active compounds read low 1.01 | locus YIL073C, strain SPO22, active compounds read low 0.923 | locus YIL125W, strain kgd1, active compounds read low 1.02 | locus YIR030C, strain dcg1, active compounds read low 0.994 | locus YJL092W, strain hpr5, active compounds read low 1.01 | locus YJL095W, strain BCK1 (second series), active compounds read low 1.01 | locus YJL095W, strain BCK1, active compounds read low 0.958 and 0.964 | locus YJL115W, strain asf1, active compounds read low 1.01 | locus YJL129C, strain trk1, active compounds read low 1 | locus YJL134W, strain LCB3, active compounds read low 0.996 | locus YJL154C, strain vps35, active compounds read low 1 | locus YJL164C, strain tpk1, active compounds read low 1 | locus YJL166W, strain qcr8, active compounds read low 0.987 | locus YJL168C, strain set2, active compounds read low 0.991 | locus YJL187C, strain SWE1 (second series), active compounds read low 0.979 | locus YJL187C, strain SWE1, active compounds read low 1.01 | locus YJR043C, strain POL32, active compounds read low 1.07 | locus YJR066W, strain TOR1, active compounds read low 0.92 | locus YJR075W, strain HOC1, active compounds read low 0.982
